Source: PubChem (National Center for Advancing Translational Sciences (NCATS))
RORg inh = qHTS for inhibitors of ROR gamma transcriptional activity; Nuclear receptor ROR-gamma (Mus musculus), P51450; Drosophila S2 Gal4-RORgamma UAS-luciferase reporter, 20 h; Potency, µM (highest dose often 53.6 µM), without a hit: at the top dose activity change, negative = inhibition, hits mostly inhibitors; 5.4% of 310,000 active; also: potency is read from the fitted curve at half-maximal effect; % is scaled to controls: 0 for no effect and ±100 for the full control effect; nearly all actives have a fitted effect of over 60% in size
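A Gal4/UAS one-hybrid system in insect cells: metallothionein-promoter Gal4–ROR gamma fusion plus Photinus luciferase reporter. Copper sulfate 700 uM final, 20 hr ambient incubation, luminescent detection after 10 min with reagent.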
CtBP-E1A inh = qHTS Assay for Inhibitors of the CtBP/E1A Interaction; AlphaScreen GST-E1A/His-CtBP binding, 1536-well; stronger effect = lower value; activity change, % (concentration not given with the values); 0.49% of 340,000 active; AID 651724, 2012; in the data active = activity change below about -65%; inconclusive = mostly about -30% to -63%; also: % is scaled to controls: 0 for no effect and ±100 for the full control effect
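Steps: dispense buffer (Tris pH 8.0, NaCl 300 mM, TCEP 1 mM, BSA, Tween 20); add 5X protein mix (GST-E1A, His-CtBP, 125 nM each); pin 23 nL compound; 2 h at 37 °C, dark; add 5X beads (50 ug/mL); 1 h; read.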
p53 reactivator = qHTS assay for re-activators of p53 using a Luc reporter; Potency, µM (top dose mostly 92.2 µM), inactives show top-dose activity change, positive = activation, actives largely listed as activators; AID 504706, 2011; H1299 p53-A138V BP100-luciferase reporter, luminescence, 24 h; 0.063% of 320,000 active; also: potency is read from the fitted curve at half-maximal effect; % of control where 0% means no effect; nearly all actives have a fitted effect of over 45% in size
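p53-null H1299 cells stably carrying temperature-sensitive p53-A138V and a BP100-luciferase reporter were pinned with compounds (4-point, 1:5 series) and held 24 hrs at 37 deg C. Luminescence was read 10 min after detection reagent.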
VP16 counter = VP16 counterscreen qHTS for inhibitors of ROR gamma transcriptional activity. Potency, µM (series often up to 53.6 µM), for the others: top-dose activity, negative = inhibition, most hits filed as inhibitors. Drosophila S2 Gal4-VP16 UAS-luciferase, luminescence, 20 h. 3.5% of 310,000 active;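 also: Gal4-VP16 expression switched on by copper sulfate through the metallothionein promoter; potency is read from the fitted curve at half-maximal effect; % is scaled to controls: 0 for no effect and ±100 for the full control effect; nearly all actives have a fitted effect of over 50% in size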
Six1-Eya2 blk = qHTS Assay for Inhibitors of the Six1/Eya2 Interaction | activity change, % (no concentration beside the values) | AlphaScreen GST-Six1/His-Eya2 binding, biochemical; stronger effect = lower value | 0.56% of 360,000 active; in the data active = activity change below about -65%; inconclusive = mostly about -30% to -63%; also: % is scaled to controls: 0 for no effect and ±100 for the full control effect
Target sequence (O00167 whole entry, looked up): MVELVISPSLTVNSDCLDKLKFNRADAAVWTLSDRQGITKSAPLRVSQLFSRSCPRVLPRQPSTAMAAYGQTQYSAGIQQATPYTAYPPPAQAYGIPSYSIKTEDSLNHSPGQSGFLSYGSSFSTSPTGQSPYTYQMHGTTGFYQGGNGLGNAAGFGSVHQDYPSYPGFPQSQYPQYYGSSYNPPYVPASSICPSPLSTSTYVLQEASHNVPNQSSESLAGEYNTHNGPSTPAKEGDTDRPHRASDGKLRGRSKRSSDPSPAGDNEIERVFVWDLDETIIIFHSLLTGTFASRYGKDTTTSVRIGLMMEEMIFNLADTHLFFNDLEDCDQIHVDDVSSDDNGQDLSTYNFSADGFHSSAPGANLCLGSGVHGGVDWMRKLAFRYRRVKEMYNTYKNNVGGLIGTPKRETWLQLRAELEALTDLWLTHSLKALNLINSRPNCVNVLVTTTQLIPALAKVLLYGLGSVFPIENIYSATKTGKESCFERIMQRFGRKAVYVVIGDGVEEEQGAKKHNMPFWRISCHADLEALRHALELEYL
Target sequence (Q15475 whole entry, looked up): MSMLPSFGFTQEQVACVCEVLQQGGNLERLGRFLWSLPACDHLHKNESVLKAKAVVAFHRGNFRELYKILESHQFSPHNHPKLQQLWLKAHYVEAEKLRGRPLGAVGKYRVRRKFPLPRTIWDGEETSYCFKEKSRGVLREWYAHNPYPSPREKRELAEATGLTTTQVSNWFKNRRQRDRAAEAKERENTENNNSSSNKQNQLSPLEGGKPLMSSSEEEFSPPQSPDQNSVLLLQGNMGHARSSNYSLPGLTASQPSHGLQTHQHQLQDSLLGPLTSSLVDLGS
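AlphaScreen with GST-Six1 and His-Eya2 (5X mix: 250 nM and 500 nM), glutathione donor and nickel acceptor beads; buffer 50 mM Tris pH 8.0, 300 mM NaCl, 1 mM TCEP; 1 h at 37 C in the dark.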
* = called active by the depositor; ? = inconclusive; nt = no result shown; [ ] = another dose, or the depositor's remark. Sampled rows, rich in hits. Any-hit rate of the full collection: about 5.4%. Unless noted, calls follow the shape of the dose curve; as a rule, active = well fitted curve in the direction sought with a large enough effect; inconclusive = small, poorly fitted or top-dose-only effect, or another doubt; inactive = no such curve, though single readings can be large; an effect the other way counts as inactive or inconclusive.

SMILES	RORg inh	CtBP-E1A inh	p53 reactivator	VP16 counter	Six1-Eya2 blk
Cc1cccc(NC(=O)/C=C/c2ccc(Cl)cc2)n1	1.6µM*	0	?	7.1µM*	12
Cc1ccc(C(=O)Oc2ccc(/C=C3\C(=N)N4N=C(N5CCOCC5)SC4=NC3=O)cc2)cc1	?	?	nt	13µM*	-88*
O=S(=O)(NC1CCCc2ccccc21)c1cnc[nH]1 (configuration not stated)	13µM*	7	-3%	?	7
Cc1ccc(C2CC(=O)Oc3cc4c(cc32)OCO4)cc1 (configuration not stated)	-30%	nt	nt	24%	nt
O=C(CC1SC(=O)N(c2ccccc2)C1=O)Nc1ccc(Br)cc1 (configuration not stated)	-26%	6	10%	7%	3
COc1ccc(Cc2ccccc2C(=O)O)cc1	nt	-5	nt	nt	8
Cc1ccc2c(c1)c1c3n2CCN(C(=O)CCl)C3CCC1 (configuration not stated)	2.5µM*	4	nt	11µM*	-7
S=C(NCc1ccc(Cl)cc1Cl)NC1CCCCC1	5.6µM*	-9	23%	16µM*	-1
O=c1cc(-c2ccccc2)nc2nc(-c3ccccc3)[nH]n12	?	4	32µM*	2%[0.365 µM]	7
Clc1ccc(Cc2nn3c(Cn4nnc5ccccc54)nnc3s2)cc1	?	-7	-7%	-11%	-2
Cn1c(O)c(N=NC(N)=S)c2ccccc21	1.1µM*	nt	nt	3.2µM*	nt
Cc1cc[n+](-c2ccccc2)c2ccccc12	28%	2	16%	11µM*	2
COc1ccc(C(=O)N/N=C(\C)c2ccccn2)cc1OC	0.35µM*	-93*	?	0.56µM*	-89*
COC(=O)N1CCC[C@@]2(CCN(c3ccccn3)C2)C1	-6%	nt	nt	-4%	nt
COc1cc(-c2cc3nc(NCCOc4ccccc4)ccn3n2)cc(OC)c1OC	nt	-11	nt	nt	-7
O=C(NC(=O)N1CCCCC1)c1ccccc1	29%	7	9%	5%	9
COc1cccc(C(=O)NC(=S)Nc2ccc(N3CCCC3)cc2)c1	2µM*	?	4%	8.9µM*	-68*
Cc1ccc(-n2ncc3c(SCC(=O)Nc4cc(C)on4)ncnc32)c(C)c1	-13%	3	3%	-9%	7
CCOC(=O)c1c(-c2ccccc2)csc1NC(=S)NC	?	3	2%	1µM*	7
Cc1nn(-c2ccc(F)cc2)c(Cl)c1/C=N/NC(=O)c1cccs1	?	-10	?	-18%	-10
COc1ccc(CC(=O)Nc2ccc(N(C)C)c3ccccc23)cc1	14%	2	nt	0%	-6
Oc1ccc2c(c1)OCC1(O)Cc3cc(O)c(O)cc3C21 (configuration not stated)	0.71µM*	-12	nt	5.6µM*	-1
O=c1c(CN2CCN(c3ccccn3)CC2)coc2ccccc12	4%	-6	11%	-11%	12
CCCCN(CC)Cc1ccc(CNC(=S)Nc2c(C)cc(C)cc2C)o1	3.2µM*	-2	23%	6.3µM*	-7
CC(C)C[C@H](NC(=O)c1nc[nH]c1C(=O)N1CCN(c2ccccc2)CC1)C(=O)OC(C)(C)C	13µM*	-9	7%	?	-8
SMILES	RORg inh	CtBP-E1A inh	p53 reactivator	VP16 counter	Six1-Eya2 blk
Cc1ccc2[nH]c3c(=S)nc[nH]c3c2c1	13µM*	-12	17%	?	-1
Cc1nc(-c2ccccc2)sc1-c1nc(-c2cccs2)ncc1S(=O)(=O)c1ccccc1	0%	nt	14%	-3%	nt
O=C(NC1CCCc2c1cnn2-c1ccccc1F)c1ccccn1 (configuration not stated)	52%	nt	4%	3%	-3
CCN(CC)c1ccc2cc(-c3nc4ccccc4n3C)c(=O)oc2c1	1%	-11	?	2%	17
O=C(COc1ccc(Cl)cc1)OCCNC12CC3CC(CC(C3)C1)C2	3%	nt	nt	-10%	nt
O=C(NN=Cc1c(O)ccc2ccccc12)c1ccc2c(c1)OCO2	nt	-21	24%	nt	-8
CCOC(=O)c1c(N)c2cc([N+](=O)[O-])ccc2n1C	35%	nt	-3%	1%	-5
COc1cccc(Cn2c(=O)c(-c3cn(C)c4ccccc34)nc3cnc(N4CCNCC4)nc32)c1	20µM*	nt	nt	?	nt
CN1CCN(C(=S)c2cn(CCOc3ccccc3)c3ccccc23)CC1	11µM*	nt	1%	?	-6
C(=C\c1ccccn1)/c1cccnc1	-1%	nt	?	6%	nt
CCOC(=O)Cc1csc(NC(=O)CSc2nc(N)c3c(C)c(C)sc3n2)n1	1%	-20	-10%	-14%	-16
COc1ccccc1Nc1nc(N)nc(CSC(=S)N2CCC(C)CC2)n1	0.13µM*	-4	?	5µM*	-7
C/C(=N\NC(=S)NCc1ccccc1)c1ccc2ccccc2c1OC(F)F	2.2µM*	-12	0%	2.2µM*	-19
CCCCc1c(C)nn(-c2nnc3c4ccccc4n(C)c3n2)c1C	0.79µM*	0	?	7.1µM*	-1
CC(C)(C)NC(=S)N/N=C/c1c(Cl)cccc1Cl	4.5µM*	nt	1%	5µM*	-1
O=C(NCCc1ccccc1F)c1ccc2c(c1)OCCO2	0.63µM*	4	-20%	0.79µM*	-6
C/C(=N\Nc1ccc([N+](=O)[O-])cc1)c1ccc(N)cc1	26%	6	?	3%	-5
Cc1ccc2cccc(NC(=S)NC(=O)c3c(Br)cnn3C)c2n1	4µM*	-3	6%	?	-7
Cn1c(C23CC4CC(CC(C4)C2)C3)n[nH]c1=S	5µM*	-11	4%	8.9µM*	5
COc1cccc(/C=N/NC(=O)CCc2c(C)n[nH]c2C)c1O	1.4µM*	?	7%	3.2µM*	?
Cc1c(CN(C)C)c2c(n1C)C(=O)c1ccc(Br)cc1-2	-30%	6	?	-4%	-29
CCCC(=O)NC(c1ccco1)c1cc(Cl)c2cccnc2c1O (configuration not stated)	4µM*	-90*	?	3.5µM*	-83*
COc1ccc(-c2ccc(=O)n(CC(=O)NCC3COCCO3)n2)cc1 (configuration not stated)	nt	-8	3%	nt	4
Cn1c(SCC(=O)N/N=C/c2ccc([N+](=O)[O-])s2)nnc1-c1ccccc1	11µM*	0	-29%	20µM*	-12
Cc1ccccc1Nc1c([N+](=O)[O-])cncc1[N+](=O)[O-]	?	-9	7%	?	-23
